Laboratory results: PubChem BioAssay
Potency and affinity values are given separately. Results filed as inconclusive are left out. Calls of active or inactive are those of the source.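 The calls were made as follows: active = falling signal with fitted half-maximal potency no higher than twice the top valid tested dose; inconclusive = poor fit quality, or flat fit spanning -70% to -30%; inactive = potency over limit, rising signal, or flat fit inside 30%.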

Experiment: fungal growth arrest, C. neoformans – Alamar Blue, cherry-picks, dose response (AID 686998)
Settings: Cryptococcus neoformans growth, 24 h; series mostly up to 35 µM

outcome, inactive:
C[C@H]1CN([C@@H](C)CO)C(=O)c2cc(NS(=O)(=O)c3ccc(F)cc3)ccc2O[C@@H]1CN(C)S(=O)(=O)c1ccccc1, Cc1noc(C)c1S(=O)(=O)Nc1ccc2c(c1)C(=O)N([C@H](C)CO)C[C@@H](C)[C@H](CN(C)Cc1ccccc1)OCCCC[C@H](C)O2, CC(C)NC(=O)N(C)C[C@@H]1OCCCC[C@@H](C)Oc2ccc(NC(=O)c3ccccc3)cc2C(=O)N([C@H](C)CO)C[C@H]1C, CCS(=O)(=O)NCC[C@@H]1CC[C@@H](NS(=O)(=O)c2cccc(F)c2)[C@@H](CO)O1, O=C(C[C@H]1C=C[C@H](NC(=O)C2CCC2)[C@@H](CO)O1)NC1CCC1, CCCNC(=O)Nc1ccc2c(c1)C(=O)N(C)C[C@H](OC)[C@@H](C)CN(Cc1cccnc1)[C@H](C)CO2, Cc1cccc(C)c1NC(=O)C(C)N1CCCC1 (stereo not drawn), O=C(NC(=S)Nc1ccc(CN2CCOCC2)cc1)c1ccc([N+](=O)[O-])cc1, CO[C@@H]1CN(C)C(=O)c2cc(NC(=O)C3CC3)ccc2OC[C@H](C)N(C(=O)c2ccncc2)C[C@H]1C, O=C(CSc1ncnc2c1cnn2-c1ccccc1)NC1CCS(=O)(=O)C1 (stereo not drawn), Cc1cc(C(=O)NC(=S)Nc2ccccc2N2CCCC2)ccc1[N+](=O)[O-], COc1ccc(NC(=O)N(C)C[C@H]2OCCCC[C@@H](C)Oc3ccc(N(C)C)cc3C(=O)N([C@H](C)CO)C[C@H]2C)cc1, CC=Cc1ccc2n(c1=O)C[C@H]1[C@H](CO)[C@@H](C(=O)NCc3ccc4c(c3)OCO4)[C@@H]2N1C(=O)C1CC1 (mixture of isomers)
